This is an account of results in the supplement of paper PMC9477273.

The subject of this experiment is DRIVER-selected RNA biosensor (aptazyme) pool. Description: maximum fold change of ribozyme cleavage across biosensor pool versus no-compound control; higher = stronger biosensor response (ligand inhibits cleavage). Particulars: 10 µM. Here is the method: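 CleaveSeq: a pool of resynthesized hammerhead-ribozyme RNA biosensors (sTRSV scaffold with randomized loops, 1,730 sequences) was T7-transcribed at 37 °C for 15-30 min with a single compound at 10 µM. Cleaved and uncleaved products were counted by NGS, and fold change of cleavage was computed against the DMSO-only condition. The value is the maximum fold change of cleavage over all biosensors in the pool. About 255 compounds were tested individually.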
Regarding `CCOc1ccc2c(c1)[N+](C)=C(/C=C/c1ccc(C(=O)OC)cc1)C2(C)C`, the maximum fold change worked out at 2.67.

Consider `CCCCC(C(=O)N1CCCCC1)N1C(=O)c2ccccc2C1=O` (stereo not given), for which the maximum fold change turned out to be 1.93.

The molecule `O=C(CSc1nnc(-c2ccc(Cl)s2)o1)N1CCOCC1` had a maximum fold change of 3.21.

In turn, `CCOc1cc(CNc2ncc(-c3ccc(Br)cc3)n2C)ccc1O` had a maximum fold change of 2.06.

As to `COc1ccccc1OCC(O)Cn1c[n+](C)c2cc(C)c(C)cc21` (stereo not given), the maximum fold change amounted to 3.47.

With `CCOC(=O)c1c(NC(=O)COc2ccc(Cl)cc2Cl)sc2c1CCC2`, the maximum fold change turned out to be 3.01.

On to `O=C(CCNC(=O)Cn1cnc2sc3c(c2c1=O)CCCC3)NCC1CCCO1` (stereo not given), for which the maximum fold change is 3.04.

Regarding `C=CCNC(=O)/C(C#N)=C/c1c(Oc2ccccc2)nc2ccccn2c1=O`, the maximum fold change came to 9.03.

`Cc1cc(C2C(=O)c3ccccc3C2=O)nc2ccccc12` had a maximum fold change of 11.3.

With `Cc1nn2c(-c3ccco3)nnc2c2ccccc12`, the maximum fold change stood at 8.73.

`O=C1N=c2sc(nn2C(=N)/C/1=Cc1cccn1Cc1ccccc1F)N1CCCC1` showed a maximum fold change of 4.06.

In turn, `Cc1oc2ncn3nc(-c4ccc(F)cc4)nc3c2c1C` came in with a maximum fold change of 10.5.

`N#C/C(=Cc1c(Oc2ccccc2Cl)nc2n(c1=O)cccc2)/c1nc2c([nH]1)cccc2`: the maximum fold change was found to be 7.4.

`CC1CCC(NC(=O)c2cc(C3CC3)n[nH]2)CC1` (stereo not given) yielded a maximum fold change of 1.87.

`Cc1nc(N2C(=O)c3oc4ccccc4c(=O)c3C2c2ccc(Cl)cc2)sc1C` (stereo not given) gave a maximum fold change of 2.07.

Molecule `COc1ccc2nc3oc(C(=O)NCCCN4CCC(Cc5ccccc5)CC4)cc3cc2c1` came in with a maximum fold change of 5.98.

`CCOC(=O)C1=C(C)NC(=S)NC1c1ccc(O)c(OC)c1` (stereo not given) returned a maximum fold change of 3.37.

With `CCOC(=O)c1cnc(SC)nc1N`, the maximum fold change was determined as 3.4.

`C=Cc1ccc(Cn2c(C)c(CNCc3ccc(CC)cc3)c(C(=O)O)c2C)cc1` displayed a maximum fold change of 3.37.

Regarding `COc1ccc(cc1)C1=N/C(=Cc2cc(OC)ccc2OC)/C(=O)O1`, the maximum fold change stood at 1.9.

In the case of `CCCCNCc1c(C(=O)O)c(C)n(Cc2cc(C)ccc2C)c1C`, the maximum fold change was found to be 2.79.

In turn, `Cc1oc2ncn3c(C)nnc3c2c1C(=O)NC1CC1` gave a maximum fold change of 2.62.

`COc1ccc(C(=O)/C=C2\Nc3ccc(C(=O)NCc4cccc(OC)c4)cc3NC2=O)cc1` returned a maximum fold change of 7.89.

Molecule `COc1cccc(-c2cc(C(=O)NC3CCCc4ccccc43)[nH]n2)c1` (stereo not given) had a maximum fold change of 1.96.

The molecule `COc1ccccc1/C=C1N=C(c2ccc(Cl)c(Cl)c2)OC1=O` returned a maximum fold change of 3.36.

Turning to `Cn1c(=O)c2c(-c3ccc(Cl)cc3)n(C3CCCCC3)cc2n(C)c1=O`, the maximum fold change turned out to be 2.62.

For `Cc1ccc(-c2noc(CCC(=O)N3CCN(Cc4ccccc4)CC3)n2)cc1`, the maximum fold change came out at 3.6.

As to `O=S(=O)(NCc1ccccn1)c1ccc(Br)cc1Br`, the maximum fold change was 1.99.

Molecule `O=C(Cn1ncc2c1-c1ccccc1OC2)N1CCC(Cc2ccccc2)CC1` came in with a maximum fold change of 3.52.

With `C=Cc1ccc(Cn2c(C(=O)O)c(CNCc3ccco3)c3ccc(C)cc32)cc1`, the maximum fold change was found to be 2.45.

`COc1ccc(cc1)/C=CC(=O)NCC(=O)O` registered a maximum fold change of 3.29.

`COc1ccccc1OCCCn1cccc1/C=C1\C(=N)N2N=C(N3CCOCC3)SC2=NC1=O` displayed a maximum fold change of 2.03.

In turn, `CCOc1ccc(CCNC2=NS(=O)(=O)C(c3ccc(C)cc3)=C2C)cc1OCC` yielded a maximum fold change of 3.71.

Molecule `CC12CCC(C(=O)O)(c3nc4ccc5ncccc5c4nc31)C2(C)C` (stereo not given) showed a maximum fold change of 2.74.

In the case of `CC(NC(=O)C1CCC(CNS(=O)(=O)c2ccccc2)CC1)c1ccccc1` (stereo not given), the maximum fold change stood at 2.1.

`Cc1ccc2c(CNC3CCC(C)CC3)c(C(=O)O)n(Cc3ccccc3F)c2c1` (stereo not given): the maximum fold change is 2.5.

`C=CCNC(=O)c1c(C)c(C(=O)OCC)n(C)c1C`: the maximum fold change was 2.81.

For the molecule `CC(C)COc1ccc(-c2nn(-c3ccccc3)cc2CO)cc1`, the maximum fold change came out at 3.19.

Turning to `CC(=O)N1C(=N)S/C(=C/c2cc3ccc(C)cc3nc2O)C1=O`, the maximum fold change amounted to 7.51.

`CCOc1cc(C2c3c(-c4ccccc4O)n[nH]c3C(=O)N2CCO)ccc1OCc1ccccc1` (stereo not given) came in with a maximum fold change of 3.55.
